Screening results as filed in PubChem BioAssay.
PD-1 reversal: activators reversing PD-1 mediated T-cell inhibition, primary screen, luminescence, primary human CD4 T cells, PD-L1 beads. CellTiter-Glo 96 h. activation, % (test concentration not listed). 29,000 tested, under 10 active; call rule not given here
YB-1 expression: inhibitors of YB-1 gene expression, primary screen, cell-based, fluorescence; U2OS, qRT-PCR YB-1 vs CDIP delta delta Cp, 16 h; active compounds read high; zero = DMSO, each unit about twofold; delta delta Cp (YB-1 minus CDIP) (concentration not given with the values); hit rate 0.37% among 30,000; AID 434959, 2010;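 active = delta delta Cp rounded down to an integer at or above 3, about 3 SD of DMSO wells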;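 note: higher means less YB-1 transcript or more CDIP transcript relative to DMSO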
NOMO-1 viab: NOMO-1 AML cell viability reduction, primary screen, STK33 inhibitor project, CellTiter-Glo luminescence. hit rate 7.5% among 37,000. inhibition, % (concentration not given with the values). NOMO-1 AML viability, 72 h. AID 2330, 2010; in the data active = inhibition above about 80%
ROS inducer: ROS inducers in U2OS cancer cells, primary screen, cell-based, H2DCF-DA fluorescence. ROS induction (% of piperlongumine), % at 10 µM. hit rate 2% among 46,000. U2OS ROS induction; in the data active = ROS induction above about 79%, passing the limit was not always enough
Hits are given with their value; - = inactive; ? = inconclusive; . = no result given. Shown is part of a subset that was picked to be rich in hits.

SMILES	PD-1 reversal	YB-1 expression	NOMO-1 viab	ROS inducer
O=S(=O)(/N=c1\cc(-c2ccccc2)ss1)c1ccccc1	.	.	.	-
CC(C)[C@H]1C=C(C(=O)NCc2ccccc2)O[C@@H](OCc2ccc(CO)cc2)C1	.	7.6	.	-
O=C(O)C1CC=CCC1C(=O)Nc1ccccc1S (configuration not stated)	.	.	.	-
C[C@H](CO)N1C[C@H](C)[C@H](CN(C)Cc2ccc(C(=O)Nc3ccccc3N)cc2)Oc2ccc(NS(=O)(=O)c3cccs3)cc2CC1=O	-	-	127.6	-
C[C@@H]1CN([C@H](C)CO)C(=O)c2cc(NC(=O)Cc3cn(C)c4ccccc34)ccc2O[C@H]1CN(C)Cc1ccc(C(=O)Nc2ccccc2N)cc1	-	-	-	-
CCOC(Cn1c(SCc2c(F)cccc2Cl)nc2ccccc2c1=O)OCC	.	.	.	-
C[C@H](CO)N1C[C@H](C)[C@H](CN(C)S(=O)(=O)c2ccccc2)Oc2c(NC(=O)c3nc4ccccc4s3)cccc2C1=O	-	-	87.7	-
C[C@H]1CN([C@@H](C)CO)C(=O)c2cc(NS(=O)(=O)c3cccs3)ccc2O[C@@H]1CN(C)Cc1ccc(C(=O)Nc2ccccc2N)cc1	-	-	-	-
O=C(N1CCOCC1)[C@@]1(Cc2ccccc2)COC(c2ccc(OCCCO)cc2)=N1	.	-	.	-
C[C@H]1CN([C@@H](C)CO)C(=O)Cc2cc(NC(=O)Nc3ccc4c(c3)OCO4)ccc2O[C@H]1CN(C)Cc1ccc(-c2ccccc2)cc1	-	-	92	-
O=C1CC(c2ccccc2)Oc2cc(O)cc(O)c21 (configuration not stated)	-	-	-	-
O=C(c1ccccc1Cl)N1CCN(c2ccc([N+](=O)[O-])c(NCc3cccnc3)c2)CC1	-	.	-	79
C[C@@H]1CCCCO[C@@H](CN(C)Cc2ccc(C(=O)Nc3ccccc3N)cc2)[C@@H](C)CN([C@H](C)CO)C(=O)c2cc(NC(=O)Cc3ccccc3)ccc2O1	-	-	127	-
Cc1c(C(=O)N2CCN(c3ccccc3F)CC2)sc2nc3n(c(=O)c12)CCCC3	.	.	.	-
C[C@@H]1CN([C@@H](C)CO)C(=O)c2cccc(NC(=O)Nc3ccccc3)c2O[C@H]1CN(C)S(C)(=O)=O	-	-	-	91
COc1cc2c(cc1OC)CN(C(=O)[C@H]1[C@@H]3C(=O)O[C@@H](c4ccccc4)[C@@H](c4ccccc4)N3[C@@H](c3ccccc3OCCO)[C@]13C(=O)Nc1ccc(C#CC4(O)CCCCCC4)cc13)CC2	.	-	.	96
CC(NS(=O)(=O)c1ccc(F)cc1)C(=O)Nc1ccccc1F (configuration not stated)	.	.	-	.
C[C@@H]1CN([C@H](C)CO)C(=O)c2cccc(NC(=O)CCCCCC(=O)Nc3ccccc3N)c2O[C@@H]1CN(C)Cc1ccccc1	-	-	-	-
C[C@H](CO)N1C[C@H](C)[C@H](CN(C)C(=O)Nc2cccc3ccccc23)Oc2ncc(-c3cccc(C(F)(F)F)c3)cc2C1=O	.	-	.	109
C[C@@H]1CN([C@@H](C)CO)C(=O)Cc2cc(NC(=O)Nc3ccc(C(F)(F)F)cc3)ccc2O[C@@H]1CN(C)Cc1ccncc1	-	-	116	-
Cc1ccc(N/C(=N/C(N)=S)c2ccccc2)cc1	-	-	-	-
CC(C)(C)NC(=O)CSc1ccc(Cl)cc1	-	-	-	-
Cc1ccc(N2C(=O)CC2(C(=O)NC2CCCCC2)c2cccs2)cc1 (configuration not stated)	.	.	.	-
O=C(N1CCCCC1)[C@]1(CCS(=O)(=O)c2ccccc2)N=C(c2ccc(OCCCO)cc2)O[C@@H]1c1ccccc1	.	-	.	88
Cc1ccc(-c2nc3c(cnn3-c3ccccc3)c(=O)n2-c2cccc(C)c2)cc1	.	.	.	187
SMILES	PD-1 reversal	YB-1 expression	NOMO-1 viab	ROS inducer
C[C@H](CO)N1C[C@H](C)[C@@H](CN(C)S(=O)(=O)c2ccc(F)cc2)Oc2c(NC(=O)Nc3ccc(F)cc3)cccc2C1=O	-	-	-	-
Cc1sc2ncnc(SCC(=O)Nc3nsc(-c4ccccc4)n3)c2c1C	-	.	?	-
C[C@@H]1CN([C@@H](C)CO)C(=O)c2cc(NC(=O)Cc3ccccc3)ccc2O[C@@H]1CN(C)Cc1ccc(C(=O)Nc2ccccc2N)cc1	-	-	109	-
Cc1ccc(C(=O)C2C(=O)C(=O)N(Cc3cccnc3)C2c2cccc(Oc3ccccc3)c2)o1 (configuration not stated)	-	.	-	-
CCN(CC)C(=S)SCc1cn2cccnc2n1	.	.	.	-
CC(=O)Oc1ccc(-c2coc3cc(OC(C)=O)cc(OC(C)=O)c3c2=O)cc1	-	-	-	-
O=C(CCN1CCN(CCO)CC1)N1c2ccccc2Sc2ccc(C(F)(F)F)cc21	.	.	-	.
